Assay [1] has as its system Vero E6 infected with SARS-CoV-2. Briefly: morphology score (similarity to uninfected cells); higher = more like uninfected cells. As to conditions: 24 h.
For assay [2] the test system is unchanged. The assay can be described thus: SARS-CoV-2 infection rate relative to infected DMSO; higher = more infection, active = 60 or less. As to conditions: 24 h.

The record followed here is the supplement of paper PMC13380429.

In assay [1], `COc1cc2c(cc1F)C(c1ccccc1Cl)=Nc1c(n[nH]c1C)N2` (10 µM) yielded a morphology score of -0.191. In addition, in assay [2], the SARS-CoV-2 infection rate is 104% (inactive).
The matching figures for `CNCCC=C1c2ccccc2C=Cc2ccccc21` [norcyclobenzaprine] (10 µM): 0.314 and 81% (inactive).
For `COc1cc(C2Oc3cc([C@H]4Oc5cc(O)cc(O)c5C(=O)[C@@H]4O)ccc3OC2CO)ccc1O` (stereo partly specified) [silibinin] (10 µM) the same measures were 0.0273 and 104% (inactive).
The matching figures for `Cn1c(Nc2ccc(C(F)(F)F)cc2)nc2cc(Oc3ccnc(-c4ncc(C(F)(F)F)[nH]4)c3)ccc21` (10 µM): -0.041 and 100% (inactive).
`Cc1ccnc2c1NC(=O)c1cccnc1N2C1CC1` [nevirapine] (10 µM) came in with a morphology score in assay [1] of 0.173. In addition, the SARS-CoV-2 infection rate in assay [2] was 104% (inactive).
For `Nc1ncnc2c1ncn2C1CCCO1` (stereo unspecified) (10 µM) the same measures were 0.029 and 103% (inactive).
In turn, `CCOC(=O)[C@@](C)(N)Cc1ccc(O)c(O)c1` [methyldopate] (10 µM) gave a morphology score in assay [1] of 0.0423. Also, the SARS-CoV-2 infection rate in assay [2] was 108% (inactive).
The matching figures for `Fc1ccc([C@@H]2CCNC[C@H]2COc2ccc3c(c2)OCO3)cc1` [paroxetine] (10 µM): -0.0761 and 117% (inactive).
In assay [1], `CNc1cc2[nH]c(=O)n(-c3ccc(NC(=O)NS(=O)(=O)c4ccc(Cl)s4)cc3)c(=O)c2cc1F` [elinogrel] (10 µM) came in with a morphology score of 0.235. Further, in assay [2], the SARS-CoV-2 infection rate is 87.5% (inactive).
The matching figures for `CN/C(=N\S(=O)(=O)c1ccc(Cl)cc1)N1C[C@H](c2ccccc2)C(c2ccc(Cl)cc2)=N1` (racemic) (10 µM): -0.133 and 114% (inactive).
Regarding `Oc1ccc2c3c1O[C@H]1c4oc5ccccc5c4C[C@@]4(O)[C@@H](C2)N(CC2CC2)CC[C@]314` [naltriben] (10 µM), the morphology score in assay [1] is -0.128. In addition, the SARS-CoV-2 infection rate in assay [2] was 106% (inactive).
For `O=C1CC[C@@H](C(=O)N2CSC[C@H]2C(=O)O)N1` [pidotimod] (10 µM) the same measures were -0.145 and 116% (inactive).
Take `Clc1ccc2c(c1)N=C(N1CCNCC1)c1ccccc1N2` [desmethylclozapine] (10 µM): the morphology score in assay [1] came to 0.467. In assay [2], the SARS-CoV-2 infection rate was 53.5% (active).
For `CCCCCn1cc(C(=O)NC23CC4CC(CC(C4)C2)C3)c(=O)c2cc(-c3ccccc3)ccc21` (10 µM) the same measures were 0.119 and 107% (inactive).
For `COc1ccc2c(c1OC)C(=O)O[C@@H]2[C@H]1c2cc3c(cc2CCN1C)OCO3` [hydrastine-(1R,9S)] (10 µM) the same measures were -0.0178 and 108% (inactive).
For `O=C(NO)c1cnc(N2CCN(S(=O)(=O)c3ccc4ccccc4c3)CC2)nc1` (10 µM) the same measures were -0.145 and 115% (inactive).
In assay [1], `Nc1ncnc2nc(-c3ccc(N4CCOCC4)nc3)cc(-c3cccc(Br)c3)c12` (10 µM) came in with a morphology score of 0.0544. In addition, in assay [2], the SARS-CoV-2 infection rate was 108% (inactive).
The matching figures for `C[C@H]1O[C@H](O[C@H]2[C@H](O)[C@@H](O)[C@@H](O[C@H]3[C@H](O)[C@@H](O)C(O)O[C@@H]3CO)O[C@@H]2CO)[C@H](O)[C@@H](O)[C@@H]1N[C@H]1C=C(CO)[C@@H](O)[C@H](O)[C@H]1O` (stereo partly specified) [acarbose] (10 µM): 0.085 and 100% (inactive).
For `C/C=C/C=C/C(=O)O` [sorbic-acid] (10 µM) the same measures were -0.0925 and 101% (inactive).
For `Oc1ccc(C2(c3ccccc3F)CCC(F)(F)CC2)cc1` (10 µM) the same measures were 0.0902 and 93% (inactive).
`CNCCc1ccc(O)c(O)c1` [deoxyepinephrine] (10 µM) registered a morphology score in assay [1] of 0.0423. The SARS-CoV-2 infection rate in assay [2] is 106% (inactive).
For `O=C1Nc2ccc(I)cc2C1=Cc1cc(Br)c(O)c(Br)c1` (10 µM) the same measures were 0.384 and 98.5% (inactive).
Turning to `CC1=C(/C=C/C(C)=C/C=C/C(C)=C/CO)C(C)(C)CCC1` [retinol] (10 µM), the morphology score in assay [1] was -0.0178. Also, the SARS-CoV-2 infection rate in assay [2] was 110% (inactive).
With `Cc1sc(C)c(C(=O)NC2(c3ccc(C(=O)O)cc3)CC2)c1Cc1ccc(C(F)(F)F)cc1` (10 µM), the morphology score in assay [1] is 0.187. Moreover, the SARS-CoV-2 infection rate in assay [2] was 108% (inactive).
Turning to `C[C@H](N)[C@H](O)c1ccc(O)c(O)c1` [levonordefrin] (10 µM), in assay [1], the morphology score was found to be 0.0723. In addition, the SARS-CoV-2 infection rate in assay [2] was 94.5% (inactive).
The matching figures for `CN(C)c1ccc2c(c1)Sc1cc(N(C)C)ccc1N2` [leucomethylene-blue] (0.833333 µM): 0.0825 and 114% (inactive).
For `Cc1cc(Oc2ccc3nc(COc4ccc(CC5SC(=O)NC5=O)cc4)n(C)c3c2)cc(C)c1N` (stereo unspecified) [efatutazone] (10 µM) the same measures were 0.36 and 93.5% (inactive).
For `O=C(Nc1ccc([N+](=O)[O-])cc1Cl)c1cc(Cl)ccc1O` [niclosamide] (0.833333 µM) the same measures were 0.0975 and 97% (inactive).
